Experimental data taken from the supplement of paper PMC10849652.
The full data set covers some 7,900 targets. This sample favours those with a hit. About 0.6% of all pairs of compound and target were hits.

compound: c1cn2cc(-c3ccc4cn[nH]c4c3)nc(Nc3ccc(N4CCOCC4)cc3)c2n1 [entospletinib]; test: log2 fold change, soluble protein after heating vs DMSO (PISA); higher = thermal stabilisation; K562 cells, 10 uM, 30 min; active = over 0.2 and 3.5 SD of the protein, either way, in both replicates (recomputed)
Summary of the method: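 K562 cells (2×10^6 cells/mL) were treated with 10 μM compound for 30 min, and aliquots were heated for 3 min over 48°C-58°C. Pooled aliquots were extracted in PBS with 0.5% NP-40 at 4°C, and the supernatant after 21,000xg for 90 min was measured by TMTpro 16plex LC-MS/MS with channel sums equalised. Reported thermal stability, relative to control samples and from duplicates, is a log2 fold change.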

UniProt Q6P6C2, sequence (Q6P6C2 whole entry, looked up): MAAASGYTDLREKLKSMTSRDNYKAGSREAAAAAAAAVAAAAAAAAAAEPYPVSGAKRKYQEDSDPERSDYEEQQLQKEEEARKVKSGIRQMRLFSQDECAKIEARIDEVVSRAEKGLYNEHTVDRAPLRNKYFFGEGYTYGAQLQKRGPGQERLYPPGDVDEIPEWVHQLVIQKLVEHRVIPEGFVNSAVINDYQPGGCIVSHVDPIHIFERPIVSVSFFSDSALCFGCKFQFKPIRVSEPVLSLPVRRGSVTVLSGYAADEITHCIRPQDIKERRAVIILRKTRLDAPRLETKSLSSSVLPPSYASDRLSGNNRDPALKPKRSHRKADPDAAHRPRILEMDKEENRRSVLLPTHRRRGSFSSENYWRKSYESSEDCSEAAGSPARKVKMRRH
UniProt Q9NWB6, sequence (Q9NWB6 whole entry, looked up): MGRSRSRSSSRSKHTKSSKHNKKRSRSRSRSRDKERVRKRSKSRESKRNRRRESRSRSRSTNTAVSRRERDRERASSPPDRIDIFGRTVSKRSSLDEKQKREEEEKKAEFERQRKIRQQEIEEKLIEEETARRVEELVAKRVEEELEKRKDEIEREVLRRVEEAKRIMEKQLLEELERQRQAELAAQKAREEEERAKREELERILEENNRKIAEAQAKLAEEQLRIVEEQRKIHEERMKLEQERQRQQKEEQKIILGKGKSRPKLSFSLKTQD
UniProt Q9NSY1, sequence (Q9NSY1 whole entry, looked up): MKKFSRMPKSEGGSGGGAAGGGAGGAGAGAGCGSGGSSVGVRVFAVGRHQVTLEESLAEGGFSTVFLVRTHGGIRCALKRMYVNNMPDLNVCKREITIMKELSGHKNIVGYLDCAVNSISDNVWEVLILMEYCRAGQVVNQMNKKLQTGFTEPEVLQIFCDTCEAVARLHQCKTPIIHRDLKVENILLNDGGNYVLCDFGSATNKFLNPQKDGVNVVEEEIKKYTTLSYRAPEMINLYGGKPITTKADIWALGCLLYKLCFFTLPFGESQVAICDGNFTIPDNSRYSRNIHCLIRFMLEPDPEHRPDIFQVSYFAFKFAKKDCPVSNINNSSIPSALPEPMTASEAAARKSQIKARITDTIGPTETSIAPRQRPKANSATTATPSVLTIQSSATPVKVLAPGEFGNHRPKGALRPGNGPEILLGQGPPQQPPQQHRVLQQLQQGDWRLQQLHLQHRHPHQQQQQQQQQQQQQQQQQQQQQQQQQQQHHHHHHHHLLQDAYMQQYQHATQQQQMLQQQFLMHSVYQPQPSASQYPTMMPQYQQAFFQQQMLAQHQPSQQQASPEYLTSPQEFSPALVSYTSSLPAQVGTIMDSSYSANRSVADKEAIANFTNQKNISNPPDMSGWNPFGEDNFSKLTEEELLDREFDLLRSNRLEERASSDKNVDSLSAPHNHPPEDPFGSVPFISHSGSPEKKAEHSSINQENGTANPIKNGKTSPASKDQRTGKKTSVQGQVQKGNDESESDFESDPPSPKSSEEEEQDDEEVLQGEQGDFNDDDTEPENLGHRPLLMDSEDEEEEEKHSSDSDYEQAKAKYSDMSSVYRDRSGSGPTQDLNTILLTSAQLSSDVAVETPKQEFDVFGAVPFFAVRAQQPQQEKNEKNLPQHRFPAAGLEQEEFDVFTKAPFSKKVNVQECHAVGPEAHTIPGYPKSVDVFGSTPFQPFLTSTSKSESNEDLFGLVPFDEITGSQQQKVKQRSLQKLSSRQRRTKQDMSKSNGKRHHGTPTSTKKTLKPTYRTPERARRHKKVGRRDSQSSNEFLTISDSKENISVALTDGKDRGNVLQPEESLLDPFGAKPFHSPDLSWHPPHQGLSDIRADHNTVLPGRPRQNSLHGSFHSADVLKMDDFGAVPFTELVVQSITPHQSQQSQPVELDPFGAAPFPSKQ
UniProt Q96BI3, sequence (Q96BI3 whole entry, looked up): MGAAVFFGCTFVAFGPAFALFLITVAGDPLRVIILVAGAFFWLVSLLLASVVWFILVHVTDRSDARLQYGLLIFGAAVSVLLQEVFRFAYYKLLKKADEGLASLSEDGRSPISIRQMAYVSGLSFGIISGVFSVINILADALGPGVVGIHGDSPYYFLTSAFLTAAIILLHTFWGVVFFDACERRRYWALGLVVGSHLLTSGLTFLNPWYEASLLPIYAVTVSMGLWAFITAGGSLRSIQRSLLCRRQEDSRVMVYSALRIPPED
UniProt Q99798, sequence (Q99798 whole entry, looked up): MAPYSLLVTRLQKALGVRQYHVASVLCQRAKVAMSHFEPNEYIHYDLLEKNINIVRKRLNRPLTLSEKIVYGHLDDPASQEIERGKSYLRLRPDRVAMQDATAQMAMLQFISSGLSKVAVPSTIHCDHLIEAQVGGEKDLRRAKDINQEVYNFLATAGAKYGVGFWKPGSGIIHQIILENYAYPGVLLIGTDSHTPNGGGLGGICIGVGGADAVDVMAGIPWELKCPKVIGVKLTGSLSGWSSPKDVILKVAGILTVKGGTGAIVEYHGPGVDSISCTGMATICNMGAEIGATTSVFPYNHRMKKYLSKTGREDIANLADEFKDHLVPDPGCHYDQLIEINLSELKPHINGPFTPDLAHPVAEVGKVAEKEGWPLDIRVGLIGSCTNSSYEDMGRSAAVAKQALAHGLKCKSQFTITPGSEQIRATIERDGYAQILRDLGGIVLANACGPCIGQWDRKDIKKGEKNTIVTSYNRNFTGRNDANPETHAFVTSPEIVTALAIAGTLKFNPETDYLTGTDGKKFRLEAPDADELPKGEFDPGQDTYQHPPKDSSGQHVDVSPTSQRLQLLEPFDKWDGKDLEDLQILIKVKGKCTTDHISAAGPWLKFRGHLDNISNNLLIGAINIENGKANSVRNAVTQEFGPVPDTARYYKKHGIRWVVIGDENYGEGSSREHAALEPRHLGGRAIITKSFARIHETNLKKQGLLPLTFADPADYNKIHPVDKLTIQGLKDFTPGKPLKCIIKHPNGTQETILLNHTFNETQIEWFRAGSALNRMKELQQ
UniProt P30837, sequence (P30837 whole entry, looked up): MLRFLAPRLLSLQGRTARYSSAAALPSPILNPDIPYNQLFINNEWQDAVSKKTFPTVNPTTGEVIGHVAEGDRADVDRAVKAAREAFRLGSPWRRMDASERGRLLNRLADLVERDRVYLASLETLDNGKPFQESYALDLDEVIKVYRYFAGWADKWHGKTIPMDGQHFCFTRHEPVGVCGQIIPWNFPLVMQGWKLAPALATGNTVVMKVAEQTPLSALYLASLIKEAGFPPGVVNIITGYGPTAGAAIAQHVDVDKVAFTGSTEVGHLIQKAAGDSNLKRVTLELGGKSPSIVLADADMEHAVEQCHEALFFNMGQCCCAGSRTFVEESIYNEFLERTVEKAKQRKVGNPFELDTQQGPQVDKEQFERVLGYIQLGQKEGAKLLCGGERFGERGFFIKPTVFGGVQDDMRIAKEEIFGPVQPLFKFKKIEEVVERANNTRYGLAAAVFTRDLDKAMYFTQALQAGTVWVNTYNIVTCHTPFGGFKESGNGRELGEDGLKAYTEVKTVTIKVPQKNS
UniProt Q9UII2, sequence (Q9UII2 whole entry, looked up): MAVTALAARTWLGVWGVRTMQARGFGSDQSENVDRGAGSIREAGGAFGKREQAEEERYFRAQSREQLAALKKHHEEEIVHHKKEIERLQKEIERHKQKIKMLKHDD
UniProt Q5T9A4, sequence (Q5T9A4 whole entry, looked up): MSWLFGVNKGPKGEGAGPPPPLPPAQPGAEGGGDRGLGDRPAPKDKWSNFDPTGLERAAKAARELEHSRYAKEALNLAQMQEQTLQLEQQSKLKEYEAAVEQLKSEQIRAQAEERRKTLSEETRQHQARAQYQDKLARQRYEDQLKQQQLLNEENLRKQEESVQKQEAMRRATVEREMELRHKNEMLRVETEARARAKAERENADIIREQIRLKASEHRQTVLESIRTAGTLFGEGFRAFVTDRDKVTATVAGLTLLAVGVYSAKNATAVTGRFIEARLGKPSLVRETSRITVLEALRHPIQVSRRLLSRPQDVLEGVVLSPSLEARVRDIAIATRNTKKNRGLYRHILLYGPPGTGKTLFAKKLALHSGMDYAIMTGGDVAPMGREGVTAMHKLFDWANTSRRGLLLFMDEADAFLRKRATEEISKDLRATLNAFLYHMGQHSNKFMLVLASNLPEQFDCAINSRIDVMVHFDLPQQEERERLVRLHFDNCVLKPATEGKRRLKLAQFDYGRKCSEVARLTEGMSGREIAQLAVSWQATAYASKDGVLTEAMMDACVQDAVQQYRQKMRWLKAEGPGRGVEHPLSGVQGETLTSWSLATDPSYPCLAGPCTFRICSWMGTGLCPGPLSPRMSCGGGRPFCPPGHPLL
UniProt P02749, sequence (P02749 whole entry, looked up): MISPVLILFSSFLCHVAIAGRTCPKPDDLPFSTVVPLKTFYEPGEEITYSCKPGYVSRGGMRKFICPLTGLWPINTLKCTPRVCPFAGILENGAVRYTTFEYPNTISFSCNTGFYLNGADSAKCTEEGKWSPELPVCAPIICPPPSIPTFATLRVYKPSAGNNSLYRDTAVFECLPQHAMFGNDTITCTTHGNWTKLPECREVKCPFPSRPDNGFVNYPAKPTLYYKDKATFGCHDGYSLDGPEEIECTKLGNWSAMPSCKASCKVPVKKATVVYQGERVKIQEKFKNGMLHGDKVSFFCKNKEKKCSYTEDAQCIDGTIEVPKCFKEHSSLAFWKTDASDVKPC
UniProt P11310, sequence (P11310 whole entry, looked up): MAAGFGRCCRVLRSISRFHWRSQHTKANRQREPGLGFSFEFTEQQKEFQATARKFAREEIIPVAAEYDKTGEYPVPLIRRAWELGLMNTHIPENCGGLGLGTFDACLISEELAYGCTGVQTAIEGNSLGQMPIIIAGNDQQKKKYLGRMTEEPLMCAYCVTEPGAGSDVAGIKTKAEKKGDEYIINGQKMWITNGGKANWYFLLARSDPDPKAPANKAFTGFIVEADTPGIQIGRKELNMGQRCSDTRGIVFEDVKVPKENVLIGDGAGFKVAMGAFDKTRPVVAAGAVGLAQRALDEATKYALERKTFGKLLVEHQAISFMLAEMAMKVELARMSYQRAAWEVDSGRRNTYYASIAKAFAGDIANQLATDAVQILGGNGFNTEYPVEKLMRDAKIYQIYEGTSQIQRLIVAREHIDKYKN

log2 fold change, inactive:
APOH (UniProt P02749) 0.206, ANP32E (UniProt Q9BTT0) 0, APH1A (UniProt Q96BI3) -0.084, ADD3 isoform 2 (UniProt Q9UEY8) -0.066, ARRDC1 (UniProt Q8N5I2) -0.014, ATP5IF1 (UniProt Q9UII2) 0.057, ATAD3B (UniProt Q5T9A4) 0.058, ALKBH5 (UniProt Q6P6C2) -0.03, ARGLU1 (UniProt Q9NWB6) -0.013, ACSL5 isoform 3 (UniProt Q9ULC5) -0.021, ARFRP1 (UniProt Q13795) 0.024, ACADM isoform 2 (UniProt P11310) -0.001, ACO2 (UniProt Q99798) -0.008, BMP2K (UniProt Q9NSY1) 0.157, ALDH6A1 (UniProt Q02252) -0.028, ALDH1B1 (UniProt P30837) -0.018
